Measured values taken from the OligoGym collection.

Target: STARD3
Test: pooled miR-30 sensor sort-seq; sequence = guide strand
Conditions: shRNA
Note: reference of the scale not given here.

Sequence | sensor-assay potency score (higher = more potent)
TTGACAATGAGGAATGCACTGG | 0.205
TGTGTTGGTATTCAGTTCGATG | -1.58
TTAAGAATCCAGACAAAGGTGC | -0.169
TTATTCTTCTCAAACTTCCAGT | -0.167

Target: STAT5B
Test: as above
Conditions: shRNA

Sequence | sensor-assay potency score (higher = more potent)
TTCTGAGTCACTGAATCTCAGG | -1.25
TAACTCATTCTCTGTGTCCTGC | 0.72
TTCTCAATGATGAACGTGCTGG | -0.64
TTTAGCAGTAGCAGACTCGCAG | 0.175
TAACACTTCCATCACACCGTCA | -0.288
TATACTTCATCTTTTGGCCGAT | -0.0426
TTGACTTGAAAAACCAGCTCAT | 0.235
TTTAACACTTCCATCACACCGT | 0.122
TTGGCTTCTCGGACCAACCTCT | -0.339
TTGTTCAAGATCTCGCCACTGT | 0.132
TTAGCAGTAGCAGACTCGCAGG | -0.797
TTAACACTTCCATCACACCGTC | -0.414

Target: STK11
Test: as above
Conditions: shRNA

Sequence | sensor-assay potency score (higher = more potent)
TTTCTGCTTCTCTTCGTTGTAT | 0.0401
TCAGCTGACAGAAGTACCCGTG | 0.17
TTTTTGTGCCGTAACCTCCTCA | 0.218
TTCGCAACTTCTTCTTCTTGAG | -0.46
TCGCAACTTCTTCTTCTTGAGG | -1.45
TTCTTCTTGAGGATCTTGACGG | -0.484
TTCGTTGTATAACACATCCACC | -1.02
TATAACACATCCACCAGCTGGA | 0.528
TCTTCTTGAGGATCTTGACGGC | -0.46
TACATTTTCTGCTTCTCTTCGT | 0.646
TAACACATCCACCAGCTGGATG | -1.1
ATCAGCTGACAGAAGTACCCGT | -0.0103

Target: STK24
Test: as above
Conditions: shRNA

Sequence | sensor-assay potency score (higher = more potent)
TTTCCTTCCAACGTCGGTGGGT | 0.554
TCTCGGATTGTGAAGATCCAGT | -1.01
TATACAAATCTGTACACCCATC | -1.31
TGGACTGTCACACTGACTCAGC | -1.39
TTGTGCTTCAATAACTCCTTAG | -0.488
TTTCATCTTATTTCTGTCCAAG | -0.728
TTCTAATAGATCTAGTGCGGAG | -0.878
TAATATAGTAGCGATCTGGGTT | 0.44
TACATATGGACTGTCACACTGA | 0.632
TTTCTCTTAATATAGTAGCGAT | -0.861
TAATTGTAGATAAACACTGAGA | -0.826
